High-throughput results as filed in PubChem BioAssay.
Most compounds without a hit are left out; they make up all but 1.6% or so of the library.
KCNQ2 pot: KCNQ2 (rat) channel potentiation. CHO-K1 KCNQ2, FluxOR thallium flux fluorescence; hits give high values. B-score at 10 µM. O88943. 0.54% of 310,000 active. AID 2239;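 active = fluorescence ratio B-score at least 3 SD of library B-scores, with initial fluorescence B-score within 3 of them, cut at about 5.3 in these data; same plate scores as AID 2156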;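 also: B-score of peak minus minimum over baseline fluorescence ratio after K+ and Tl+ stimulus; positive B-score means potentiation of KCNQ2 with more thallium influx and brighter signal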
KCNQ2 block: blocks the rat KCNQ2 potassium channel | CHO-K1 KCNQ2, FluxOR thallium flux, 20 min; hits give low values | O88943 | B-score at 10 µM | 1.1% of 310,000 active | AID 2156;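 active = fluorescence ratio B-score at most minus 3 library SDs, with starting brightness B-score within 2 library SDs, cut at about -5.5 in these data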
Kir21 confirm: confirmation of mouse Kir2.1 potassium channel inhibitors; shares compounds with KCNQ2 pot; Kir2.1-expressing cells, FluxOR thallium flux fluorescence; hits give low values; Tl flux remaining, % of negative control (hits give low values), % at 10 µM; 41% of 2,300 active;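 active = Primary-screen hit whose thallium flux fell at least 3 control SD below untreated wells in both duplicates, with normal baseline fluorescence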
Target sequence (P35561 whole entry, looked up): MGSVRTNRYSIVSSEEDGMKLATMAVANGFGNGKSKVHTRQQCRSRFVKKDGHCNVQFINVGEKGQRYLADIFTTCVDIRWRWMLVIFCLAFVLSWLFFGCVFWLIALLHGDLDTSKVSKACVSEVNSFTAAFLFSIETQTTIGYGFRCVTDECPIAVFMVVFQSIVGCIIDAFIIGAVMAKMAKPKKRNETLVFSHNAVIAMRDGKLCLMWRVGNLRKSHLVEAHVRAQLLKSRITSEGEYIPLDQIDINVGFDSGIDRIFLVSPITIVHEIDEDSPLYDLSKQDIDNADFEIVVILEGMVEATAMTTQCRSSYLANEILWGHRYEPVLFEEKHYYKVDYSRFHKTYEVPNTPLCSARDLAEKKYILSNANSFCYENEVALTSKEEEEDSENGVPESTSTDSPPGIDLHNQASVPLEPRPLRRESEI
HEK293 Tl flux: alters thallium flux in parental HEK293 cells, Kir2.1 counter-screen. shares compounds with KCNQ2 pot. FluxOR thallium flux fluorescence; 0% = unstimulated blank wells. FluxOR signal as % of negative control (100 = no effect), % at 10 µM. 19% of 2,300 active. AID 2105;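 active = dye signal at least 3 control SD above or below untreated wells in both duplicates, raw fluorescence within 3, either direction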;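 also: percent is based on the flux ratio of peak minus minimum fluorescence over baseline F0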
CHO-K1 Tl ctr: counter-screen for KCNQ2 potentiators: effect in parental CHO-K1 cells | AID 2282 | shares compounds with KCNQ2 pot | 43% of 1,200 active | activity increase over 3SD of controls, % at 10 µM | FluxOR thallium flux fluorescence; zero = vehicle mean+3SD, 100% = vehicle-minus-blank window;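 active = signal rise of at least 3 SD above the untreated control mean, in both duplicate wells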;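 also: counter screen of KCNQ2 potentiator hits so any rise reflects channel-independent effects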
KCNQ1 sel pot: human KCNQ1 counter-target activity of KCNQ2 potentiators. shares compounds with KCNQ2 pot. CHO KCNQ1 stable, FluxOR thallium flux fluorescence; beyond 3SD, as % of vehicle-control signal. activation over 3SD threshold, % at 10 µM. 28% of 1,200 active. AID 2283;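 active = fluorescence ratio rise of at least 3 SD of vehicle wells above their mean, in both replicate wells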
KCNQ2 pot conf: confirmation of rat KCNQ2 potassium channel potentiators. shares compounds with KCNQ2 pot. CHO-KCNQ2 cells, FluxOR thallium flux fluorescence. 68% of 1,200 active. AID 2287. potentiation, less the hit threshold, % at 10 µM;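 active = fluorescence ratio rising 3 SD or more over the vehicle control mean in both replicates, plus primary screen hit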;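 also: peak minus minimum thallium fluorescence divided by baseline after K/Tl stimulus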
Kir21 spec: selectivity of KCNQ2 potentiators: effect on mouse Kir2.1; shares compounds with KCNQ2 pot; HEK293 Kir2.1, FluxOR thallium flux fluorescence; activity over 3SD threshold, % at 10 µM; 2% of 1,200 active;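 active = fluorescence ratio rise of at least 3 SD above the vehicle-control mean, seen in both replicates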
KCNQ2 W236L MoA: rat KCNQ2 W236L mutant potentiation by KCNQ2 potentiators; shares compounds with KCNQ2 pot; CHO KCNQ2-W236L, automated patch clamp current; current increase over 3SD of negative controls (%), hits give high values, % at 25 µM; 10% of 940 active; AID 2558;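 active = current increase at least 3 SD of the untreated controls above them in both duplicate recordings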
Large screens that a line does not name were inactive (follow-up assays come after a bar, where shown).

CC1CCCC(C)N1/N=C/c1cc(Br)cc(Br)c1O (centres undefined)	none (no result: KCNQ2 pot)
CC1CC(C)CN(CCC(=O)Nc2ccc(Br)cc2)C1 (centres undefined)	none (no result: KCNQ2 pot)
COc1cccc(OCCOc2ccc(/C=C3/SC(=S)NC3=O)cc2)c1	KCNQ2 pot 7.41 | Kir21 confirm inactive | HEK293 Tl flux inactive | CHO-K1 Tl ctr inactive | KCNQ1 sel pot inactive | KCNQ2 pot conf inactive | Kir21 spec inactive
CN(CC(O)COc1ccccc1F)C1CCCCC1 (centres undefined)	none
COc1ccc(CC(=O)Nc2ccc3c(c2)CCC3)cc1	none
FC(F)(F)c1cnc(Oc2ccc(-c3nnco3)cc2)c(Cl)c1	none (no result: KCNQ2 pot)
Cc1ccc(-c2c(C(=O)N/N=C/c3c[nH]c4ccccc34)nnn2-c2nonc2N)cc1	none
COC(=O)CN1C(=O)[C@H]2[C@@H](c3ccc(C)o3)N3C(=O)CN(CC4CC4)C(=O)[C@@]3(C)[C@H]2C1=O	none
Cc1nc(C)n(CCNS(=O)(=O)c2ccc(C)c(C)c2)n1	none
CC(=O)Nc1c2c(nn1-c1ccc(Cl)cc1)CSC2	none
O=C(Cc1cccs1)N1CCN(S(=O)(=O)c2cc(Cl)ccc2Cl)CC1	none
CCn1c(SCc2ccccc2Cl)nc2nc3c(cc2c1=O)CCCC3	none (no result: KCNQ2 pot)
Cc1nnc(C)n1/N=C/c1cc(Br)cc(Br)c1O	KCNQ2 pot 10.9 | Kir21 confirm inactive | HEK293 Tl flux inactive | CHO-K1 Tl ctr inactive | KCNQ1 sel pot 41.3 | KCNQ2 pot conf 17.1 | Kir21 spec inactive | KCNQ2 W236L MoA inactive
COC(=O)C(Cc1ccc(O)cc1)NC(=O)C1CCN(S(=O)(=O)c2ccc(C)cc2)CC1 (centres undefined)	none
CSc1nnc(NC(=O)c2nc(S(=O)(=O)Cc3ccccc3)ncc2Cl)s1	KCNQ2 pot 14 | Kir21 confirm inactive | HEK293 Tl flux inactive | CHO-K1 Tl ctr 23 | KCNQ1 sel pot 18 | KCNQ2 pot conf 83 | Kir21 spec inactive | KCNQ2 W236L MoA 32%
Nc1cc(-c2ccc(Br)cc2)nn1S(=O)(=O)c1cccc2nsnc12	KCNQ2 pot 6.9 | Kir21 confirm inactive | HEK293 Tl flux inactive | CHO-K1 Tl ctr 20 | KCNQ1 sel pot inactive | KCNQ2 pot conf inactive | Kir21 spec inactive
CC(=O)Nc1ccc(NC(=O)c2ccccc2S(=O)(=O)c2ccc([N+](=O)[O-])cc2)cc1	none (no result: KCNQ2 pot)
CC(=O)C1=C(S(=O)(=O)c2ccc(C)cc2)CS(=O)(=O)C1	KCNQ2 pot 17 | Kir21 confirm inactive | HEK293 Tl flux 72% | CHO-K1 Tl ctr inactive | KCNQ1 sel pot inactive | KCNQ2 pot conf 77 | Kir21 spec inactive | KCNQ2 W236L MoA 76%
CCC(CC)C(=O)N1CCN(c2ccccc2)CC1	none (no result: KCNQ2 pot)
O=C(NCc1ccccc1)c1cccc(COc2cc(Cl)ccc2Cl)c1	none (no result: KCNQ2 pot)
COc1ccc(NC(=O)C(=O)NNC(=O)c2cccs2)c(OC)c1	KCNQ2 pot 8.6 | Kir21 confirm inactive | HEK293 Tl flux 240% | CHO-K1 Tl ctr inactive | KCNQ1 sel pot 19 | KCNQ2 pot conf 6.9 | Kir21 spec inactive | KCNQ2 W236L MoA inactive
Nc1nc(N)c2c(n1)CCCC2	none
CCCCCC(=O)Cc1cc(O)cc2c1C(=O)Oc1cc(O)c(C(=O)O)c(CCCCC)c1O2	KCNQ2 pot 7.5 | Kir21 confirm inactive | HEK293 Tl flux inactive | CHO-K1 Tl ctr inactive | KCNQ1 sel pot 43 | KCNQ2 pot conf 8.8 | Kir21 spec inactive | KCNQ2 W236L MoA inactive
O=C(N/N=C/c1cccc(Oc2ccccc2)c1)c1cccc(O)c1	none (no result: KCNQ2 pot) | Kir21 confirm 74% | HEK293 Tl flux inactive
CSCCC(NC(=O)c1ccccc1Cl)C(=O)Nc1ccc(C)c(S(=O)(=O)N2CCOCC2)c1 (centres undefined)	none (no result: KCNQ2 pot)
CCN(CC(=O)Nc1ccc(N2CCOCC2)cc1)CC(=O)NC(C)(C)C	none (no result: KCNQ2 pot)
